Bioassay records (PubChem BioAssay)
This excerpt belongs to a sample that is enriched for hits.
RT RNaseH block – HIV-1 RT RNase H inhibitors, primary screen, biochemical, fluorescence; Gag-Pol polyprotein (Human immunodeficiency virus type 1 group M subtype B (isolate …; RT-RNase H RNA/DNA duplex cleavage; inhibition, % at 10 µM; 65,000 tested, 1.9% active; AID 565, 2006; in the data active = inhibition above about 50%
Large screens that a line does not name were inactive.

CCn1c(N)c(C(=O)NCC2CCCO2)sc1=S (stereo not given)	none
COc1ccc(CCNC2CCN(C)CC2)cc1OC	none
O=C(CSc1ncn(-c2ccccc2)n1)Nc1ccc(Br)cn1	RT RNaseH block 55.1
CCOC(=O)c1sc(NC(=O)CSc2ncn[nH]2)c(C#N)c1C	none
O=C(c1ccc2nc(-c3ccco3)c(-c3ccco3)nc2c1)N1CCN(c2ccccc2)CC1	RT RNaseH block 76
Cc1cccc(NC(=O)C2CCCN(S(=O)(=O)c3cccc4cccnc34)C2)c1 (stereo not given)	none
COc1ccc(N2C(=O)C3CC(C)=C(C)CC3C2=O)c(OC)c1 (stereo not given)	none
O=C1CN(C(=O)COC(=O)c2ccccc2NC(=O)c2ccco2)c2ccccc2N1	none
O=C1C(Cl)=C(N2CCCCCC2)C(=O)N1c1ccccc1	RT RNaseH block 56.8
COc1ccc(-c2cc(C(F)(F)F)n3nc(C(=O)NCc4ccco4)cc3n2)cc1	none
CN(C)S(=O)(=O)c1ccc(S(=O)(=O)N(Cc2ccccn2)Cc2ccco2)cc1	none
CC(=O)Nc1coc2ccc(Br)cc12	none
Cc1nc(SCC(=O)CC(=O)OC(C)C)c(C#N)c(C)c1C	none
Cc1ccc2nc(SCC(=O)NCC3CCCO3)c(C#N)cc2c1 (stereo not given)	RT RNaseH block 59
C=CCN=C(NC#N)SCc1ccccc1Cl	none
COC(=O)c1ccc(CSc2nnnn2-c2ccc(C)cc2C)o1	none
Cc1cc(C)nc(SCC(=O)Nc2cc(C)on2)n1	none
CCc1ccc(OCc2nnc(SCC(=O)NCc3ccco3)o2)cc1	none
Cc1c(NS(=O)(=O)c2ccc3[nH]c(=O)[nH]c3c2)c(=O)n(-c2ccccc2)n1C	none
CC(=O)Nc1ccc(S(=O)(=O)NC(C(=O)O)C2=CCC=CC2)cc1 (stereo not given)	none
O=C1c2oc3ccc(Cl)cc3c(=O)c2C(c2cccnc2)N1Cc1ccco1 (stereo not given)	none
COC(=O)C1=C(C)N=c2s/c(=C/c3cccs3)c(=O)n2C1c1cccs1 (stereo not given)	none
COC(=O)C1Sc2[nH]c(=O)sc2C2c3ccccc3OC(=O)C12 (stereo not given)	none
O=C(CSc1nnc(-c2csc3c2CCCC3)o1)Nc1ccccc1	none
CCOC(=O)C1C(=O)CC(C)(O)C(C(=O)OCC)C1c1ccccc1OC (stereo not given)	none
COc1cccc(-c2nc(Cc3ccc(OC)c(OC)c3)no2)c1	none
COC(=O)c1ccc(CSc2ncnc3c2sc2nc(N4CCOCC4)c4c(c23)CCCC4)o1	RT RNaseH block 82.9
O=c1oc2c3c4c(cc2cc1-c1nc2ccccc2[nH]1)CCCN4CCC3	none
Cc1noc(C)c1CSc1ncnc2ccccc12	none
CCOc1ccc(OCC(=O)Nc2ccc(S(=O)(=O)Nc3cc(C)nc(C)n3)cc2)cc1	RT RNaseH block 51.8
N#CCCN1CCN(C(=S)c2ccc(-c3cc(Cl)ccc3Cl)o2)CC1	none
CCOC(=O)c1ccc(NC(=O)CC2SC(=NC)N(C)C2=O)cc1 (stereo not given)	none
CCOC(=O)c1cc2occc2n1CC(=O)Nc1ccc(OC)cc1OC	none
S=c1[nH]nc(-c2ccco2)n1-c1cccc2ccccc12	RT RNaseH block 54
NS(=O)(=O)c1ccc(N=Cc2c(O)n(C3CCCCC3)c(=O)n(C3CCCCC3)c2=O)cc1	RT RNaseH block 51.9
CCOC(=O)c1ccc(-n2c(N)c(C(=O)NCc3ccco3)sc2=S)cc1	RT RNaseH block 71.9
c1ccc(Cc2nnc3sc(C4COc5ccccc5O4)nn23)cc1 (stereo not given)	RT RNaseH block 70.5
COc1ccccc1C1c2c(oc3ccc(Cl)cc3c2=O)C(=O)N1c1cc(C)on1 (stereo not given)	RT RNaseH block 51
Cc1oc(C(=O)O)cc1CSCc1cc(C(=O)O)c(C)o1	RT RNaseH block 51
COC(=O)c1ccc(C2CC(=O)Nc3cc(OC)c(OC)c(OC)c32)cc1 (stereo not given)	none
Cc1cccc(CSC2=NCCN2C(=O)c2ccc(Br)o2)c1	none
Cc1cc(C)n(CCc2nc(-c3cccs3)cs2)n1	none
CCCC(=O)Nc1ccccc1NC(=O)C1CCCCC1	none
COc1ccc(C(=O)N(Cc2nc(-c3ccc(C)cc3)no2)C2CCCCC2)cc1OC	none
CC(=O)c1cccc(NC(=O)CSc2nnc(-c3ccc(S(=O)(=O)N4CCCC4)cc3)o2)c1	none
CCOCCn1c(SCc2ccc(F)cc2)nc2c1c(=O)[nH]c(=O)n2C	none
CCOC(=O)c1sc(NC(=O)CSc2ccccn2)c(C#N)c1C	none
COc1ccc(-n2nc(C(=O)NCC(=O)NCc3ccco3)c3ccccc3c2=O)cc1	none
CC(=O)NCC1=C(NC(C)=O)C2CC1C(C)(C)C2C (stereo not given)	none
Cc1sc2nc(NCCO)[nH]c(=O)c2c1C	none
Cc1ccc(N2C(=O)C3ON(c4ccccc4)C(c4ccncc4)C3C2=O)c(C)c1 (stereo not given)	none
CC(=O)Nc1c(C(=O)O)oc2ccccc12	RT RNaseH block 55.6
COC(=O)c1ccc(NC(=O)C2CCCN(S(=O)(=O)c3cnc[nH]3)C2)cc1 (stereo not given)	none
COc1ccc2[nH]cc(CCN(C)C)c2c1	none
COc1ccc(C2CC(c3cccc(OC)c3OC)n3nnnc3N2)cc1 (stereo not given)	none
CCOC(=O)c1c(C)oc2c1c(C(c1cccnc1)N1CCN(C)CC1)c(O)c1ccccc12 (stereo not given)	RT RNaseH block 60.0
COc1ccc(N(C)C(=O)CCS(=O)(=O)c2cccc3nonc23)c(OC)c1	none
c1ccc2sc(Cc3nnc4n3CCCCC4)nc2c1	none
O=C(Nc1ccc(N2CCOCC2)cc1)Nc1ccc2nc(-c3ccco3)c(-c3ccco3)nc2c1	RT RNaseH block 68
COc1ccc(-c2noc(CSc3nc(N)c(-c4ccccc4)c(=O)[nH]3)n2)cc1	none
CC(=O)Nc1ccc(OC(F)(F)C(F)C(F)(F)F)c(NC(C)=O)c1 (stereo not given)	none
CCn1c(N)c(C(=O)NCc2ccco2)sc1=S	none
COc1ccc(C(=O)Nn2c(SCC(=O)NCc3ccco3)nc3ccccc3c2=O)cc1	none
O=c1c2ccccc2oc2ncccc12	none
Cn1c(=O)c2c(nc(N3CCOCC3)n2CCSc2nc3ccccc3s2)n(C)c1=O	none
N#Cc1c(N)c(C(=O)c2ccc(Br)cc2)n2c1CCC2	none
C/C(Cl)=C/Cn1c(SCCN2CCOCC2)nc2c1c(=O)[nH]c(=O)n2C	none
Cn1c(=O)n(CCc2ccccc2)c(=O)c2c1nc1n2CCN1c1ccccc1	none
CCOC(=O)Nc1c(O)ccc2oc(C)c(-c3ccccc3)c12	none
Cc1ccc(-c2nnn(CC(=O)N(CC(=O)NC(C)C)c3cnc4ccccc4c3)n2)o1	none
CCCCC(CC)Cn1c(N)c(C#N)c2nc3ccccc3nc21 (stereo not given)	none
COC(=O)c1nnn(CC(=O)Nc2cccc(OC)c2)c1C(=O)OC	none
Nc1nnc(CCC2CCCCC2)s1	none
O=C1C(Cl)=C(N2CCOCC2)C(=O)N1c1cccc(Cl)c1	RT RNaseH block 93.0
COc1ccc(OCCOC(=O)c2cccc(-n3cnnn3)c2)cc1	none
N#CC1=C(N)N(c2ccccc2)C2=C(C(=O)CCC2)C1c1cccs1 (stereo not given)	none
COc1ccc(C(=O)CSc2nnc(-c3cc(C)cc(C)c3)o2)cc1	none
O=C(c1ccco1)N1CCC(c2ccccc2)C1 (stereo not given)	none
N#Cc1c2c(c(=S)n(-c3ccccc3)c1N)CCCC2	RT RNaseH block 70.1
CCC(=O)N1CCN(CCN=Cc2c(O)n(C3CCCCC3)c(=O)n(C3CCCCC3)c2=O)CC1	none
Cc1cnc(C(=O)NCCc2ccc(S(=O)(=O)NC(=O)NC3CCCCC3)cc2)cn1	none
COc1cc(C2c3c(oc4ccc(Cl)cc4c3=O)C(=O)N2Cc2ccco2)cc(OC)c1OC (stereo not given)	none
